# Results taken from the supplement of paper PMC13380429.
# Test system: Vero E6 infected with SARS-CoV-2
# Assay: morphology score (similarity to uninfected cells); higher = more like uninfected cells
# Settings: 24 h
row,Compound,morphology score
1,CC(C)(C#N)c1ccc(N2C(=O)OCc3cnc4ccc(-c5cnc6ccccc6c5)cc4c32)cc1 (10 µM),0.22
2,COc1cc(CCc2cc(NC(=O)c3ccc(N4CC(C)NC(C)C4)cc3)n[nH]2)cc(OC)c1 (centres undefined) (10 µM),0.373
3,OCc1ccccc1O [salicyl-alcohol] (10 µM),-0.0183
4,N[C@@H](Cc1ccc(O)cc1)C(=O)O [plovamer-acetate] (10 µM),0.0812
5,C[C@@H](c1ncncc1F)[C@](O)(Cn1cncn1)c1ccc(F)cc1F [voriconazole] (10 µM),0.0199
6,CCC(C(=O)O)c1ccc(CC(C)C)cc1 (centres undefined) [butibufen] (10 µM),0.268
7,CC(CC(C(N)=O)(c1ccccc1)c1ccccc1)N(C)C (centres undefined) [aminopentamide] (10 µM),0.0885
8,CO[C@@H]1COCC[C@@H]1N[C@@H]1CC[C@@](C(=O)N2CCc3ncc(C(F)(F)F)cc3C2)(C(C)C)C1 (10 µM),-0.21
9,O=C(O)c1ccc2nc(-c3cc(Cl)cc(Cl)c3)oc2c1 [tafamidis-meglumine] (10 µM),0.242
10,O=C(O)Cn1nnc(-c2cc(N3CCC(Oc4cc(F)ccc4Br)CC3)no2)n1 (10 µM),0.00994
11,C[C@H](N)Cn1ccc2cc(F)c(Cl)cc21 (10 µM),0.45
12,CN(C)c1ccc(/C=C2\CCCN=C2c2cccnc2)cc1 [DMAB-anabaseine] (10 µM),0.121
13,CCC(=O)O[C@@](Cc1ccccc1)(c1ccccc1)[C@@H](C)CN(C)C [levopropoxyphene] (10 µM),-0.0577
14,CC(=O)NCCCCCC(=O)O [acexamic-acid] (10 µM),-0.0574
